Test results published in PubChem BioAssay AID588590 (National Center for Advancing Translational Sciences (NCATS), 2011).
In all, about 390,000 compounds went through this assay and about 4,000 (1%) were called active. About 7% were inconclusive and are not listed. The call rests on the fitted dose curve; in most records, active means well fitted inhibition curve with a large enough effect; inconclusive means small, poorly fitted or top-dose-only effect, or another doubt; inactive means no such curve, though single readings can be large or run the other way. The full list was thinned out, with actives kept by preference.

What follows are molecules tested against DNA polymerase iota (Homo sapiens) (UniProt Q9UNA4) (assay: qHTS for Inhibitors of Polymerase Iota). Conditions: Pol iota fluorescent replication assay, 10 min; series mostly up to 115 µM.
Chain of DNA polymerase iota (Homo sapiens) (Q9UNA4 whole entry, looked up): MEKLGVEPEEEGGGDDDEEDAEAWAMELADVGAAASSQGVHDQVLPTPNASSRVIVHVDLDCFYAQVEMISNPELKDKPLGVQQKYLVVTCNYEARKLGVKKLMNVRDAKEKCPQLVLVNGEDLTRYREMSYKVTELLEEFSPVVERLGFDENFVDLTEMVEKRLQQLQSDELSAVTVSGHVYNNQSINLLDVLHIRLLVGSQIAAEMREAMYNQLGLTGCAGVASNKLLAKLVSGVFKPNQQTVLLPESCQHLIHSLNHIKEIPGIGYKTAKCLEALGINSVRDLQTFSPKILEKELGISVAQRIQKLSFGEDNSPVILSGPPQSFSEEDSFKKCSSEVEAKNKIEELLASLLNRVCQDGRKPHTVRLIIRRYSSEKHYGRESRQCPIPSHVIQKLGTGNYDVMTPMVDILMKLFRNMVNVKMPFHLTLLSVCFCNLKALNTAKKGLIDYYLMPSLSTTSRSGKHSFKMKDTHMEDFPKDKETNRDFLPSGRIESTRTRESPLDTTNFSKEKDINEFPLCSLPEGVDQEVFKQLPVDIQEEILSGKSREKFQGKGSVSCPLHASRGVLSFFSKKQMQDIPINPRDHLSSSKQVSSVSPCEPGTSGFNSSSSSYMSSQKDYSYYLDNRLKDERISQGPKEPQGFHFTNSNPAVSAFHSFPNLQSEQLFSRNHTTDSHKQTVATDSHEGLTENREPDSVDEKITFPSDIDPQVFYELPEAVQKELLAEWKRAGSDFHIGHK
Outline: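 Fluorescent replication assay read twice, at 0 min and 10 min after adding 50 nM (final) substrate. Enzyme (10 nM) and compounds were first incubated 15 min at room temperature; enzyme-free buffer wells were negative controls.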
Potency means the concentration at half of the fitted maximal effect.

Potency, active:
CCC(C)Cn1c(O)cc2nn(-c3nc4ccccc4s3)c(=O)c-2c1C (configuration not stated) 12.6 µM
Cc1ccsc1C(=O)NCCc1ccco1 39.8 µM
Cc1noc(C)c1S(=O)(=O)Nc1ccc(C(=O)N2CCN(c3ccc(F)cc3)CC2)cc1 79.4 µM
CS(=O)(=O)c1ccc2c(c1)SC1=NC(=O)/C(=C/c3ccco3)C(=N)N12 14.1 µM
Cc1ccc(N=C2NC(=O)/C(=C/C=C/c3ccco3)S2)cc1C 11.2 µM
Cc1ccn2c(=O)nc(SCC(=O)NCc3ccc4c(c3)OCO4)nc2c1 44.7 µM
C=CCC1=C/C(=C\c2c(N)n3nc(CC(=O)N4CCOCC4)sc3nc2=O)C=C(OC)C1=O 22.4 µM
O=C(NNc1c2ccccc2nc2ccccc12)c1cc2ccccc2cc1O 39.8 µM
c1ccc(-c2cc(-c3nnc4sc(-c5ccccn5)nn34)[nH]n2)cc1 25.1 µM
COc1ccc(C(=O)Nc2cccc(/C=C(/CCC(=O)O)c3nc4ccccc4s3)c2)cc1 12.6 µM
OCCNc1ncnc2oc(-c3ccco3)c(-c3ccco3)c12 12.6 µM
O=c1[nH]n(-c2ccc([N+](=O)[O-])cc2)c(=O)c2ccccc12 10 µM
COc1ccccc1-n1c(-c2cc(-c3ccco3)[nH]n2)n[nH]c1=S 8.91 µM
COC(=O)COc1ccc2c(c1C)O/C(=C\c1ccco1)C2=O 89.1 µM
COc1ccc(Cc2nnc(NC(=O)Cc3cccs3)s2)cc1 4.47 µM
O=C(COC(=O)/C=C/c1ccc(Br)o1)Nc1cccc(S(=O)(=O)N2CCOCC2)c1 20 µM
Cc1ccc(Cl)cc1NC(=O)/C(C#N)=C\c1cn(Cc2ccc(F)cc2)c2ccccc12 89.1 µM
CC(=O)Nc1ccc(S(=O)(=O)NC2(C(F)(F)F)C(=O)NC(C)=C2C#N)cc1 (configuration not stated) 22.4 µM

Potency, inactive:
C=Cc1ccc(Cn2c(C(=O)OC)cc3sc(C)cc32)cc1
CCN1CCN(C(c2ccc(C)cc2)c2c(O)cc(C)n(Cc3ccco3)c2=O)CC1 (configuration not stated)
COc1ccccc1CNC(=O)c1ccc(CS(=O)c2ccccc2Cl)o1 (configuration not stated)
COc1ccc(CCNC2=C(Cl)C(=O)N(Cc3ccccc3)C2=O)cc1OC
CC(C)(C)C1CCC(NC(=O)c2cnn3c2NC(=C2CC2)C=C3C(F)F)CC1 (configuration not stated)
Cc1cc2nn(-c3ccc(Cl)cc3)nc2cc1NC(=O)C(C)C
COc1ccc(OC)c2sc(N3CCN(C(=O)C4COc5ccccc5O4)CC3)nc12 (configuration not stated)
CCOc1ccc(OCC)c(Nc2nc3ccccc3n3nnnc23)c1
Cc1cccc(-n2ccnc2SCC(=O)Nc2cccc3ccccc23)c1C
CCC(=O)N1CCc2cc(Br)cc(S(=O)(=O)CCC(=O)NCc3ccccc3OC)c21
COc1ccc(N2C(=O)CC(Nc3ccc(F)cc3)C2=O)c([N+](=O)[O-])c1 (configuration not stated)
Cc1ccccc1NC(=O)Cn1c(=O)n(CCc2ccccc2)c(=O)c2ccccc21
COc1ccc(C(=O)Nc2cccc(C(=O)OCc3cc(=O)n4c5c(sc4n3)CCCC5)c2)cc1
O=C(Cn1c(=O)n(-c2ccc(F)cc2)c(=O)c2sc3ccccc3c21)NC1CCCC1
Cc1ccc(CSc2nc3ccsc3c(=O)n2CCC(C)C)cc1
CC1(C)Cc2ccccc2-c2c[nH]c(=O)n21
Cn1c(SCC(=O)N2CCCc3ccccc32)ncc(C(=O)Nc2ccc(F)cc2)c1=O
CCN(CCCNC(=O)c1cc(Nc2ccc(OC)cc2)nc2ccccc12)c1cccc(C)c1
OC(CBr)CN1CCCCC1 (configuration not stated)
Cc1cccc(NC(=O)CSc2nc(-c3ccco3)cc(C(F)(F)F)n2)c1C
COc1ccc2c(c1)c(=O)c(S(=O)(=O)c1ccc(F)cc1)cn2CC(=O)Nc1ccc(C)cc1C
Cc1cc(C=O)c(C)n1-c1ccc(NC2CCCCC2)c([N+](=O)[O-])c1
Cc1ccc(-c2nnc(Nc3ccc(OCC(N)=O)cc3)c3ccccc23)cc1S(=O)(=O)NCC1CCCO1 (configuration not stated)
CCc1cc2c(cc3c(=O)n(CC(=O)N4CCN(c5cc(Cl)ccc5C)CC4)nc(CC)n32)s1
CCCCNC(=O)Cn1c(SCc2cccc(Cl)c2)nc2ccncc21
Cc1nn2c3cc(N4CCOCC4)ccc3nc2c2ccccc12
O=C(COC(=O)c1ccccc1OCCOc1ccccc1)Nc1cccc(Br)c1
Cc1ccc(/C=N/NC(=S)NC2CCCCC2)o1
CC(=O)c1ccc(S(=O)(=O)N2CCN(c3nc4c(C)c(C)ccc4cc3C#N)CC2)cc1
O=C(Nc1ccccc1)c1ccccc1OCc1ccccc1
COc1ccc(NC(=O)c2ccco2)cc1NC(=O)c1ccc(C#N)cc1F
CCOc1ccccc1CNC(=O)c1ccc(-n2c(C)cc3c2CCC(C)C3)cc1 (configuration not stated)
O=C(CSCc1cnn(-c2ccccc2)c1-n1cccc1)NCc1ccccc1Br
COc1cc(C)ccc1OCCSc1nc2ccc(NC(=O)c3ccc(C)cc3)cc2s1
CC1(C)CC(=O)C/C(=N\NC(=O)c2cccs2)C1
CCOc1ccc(Nc2c(S(=O)(=O)c3ccccc3)cnc3ccccc23)cc1
NC(=O)C[n+]1cccc(C(N)=O)c1
CCc1ccc(NC(=O)Cn2nnc(C(=O)NCc3ccc4c(c3)OCO4)c2N)cc1
Cc1ccc(-c2nnc(Nc3ccc(C(=O)N(C)C)cc3)c3ccccc23)cc1S(N)(=O)=O
Cc1ccccc1OCC(=O)Nc1c(C(=O)Nc2ccccc2F)oc2ccccc12
COc1ccc(Cn2c(O)c(/C=C3/C=CC=N3)c(=O)[nH]c2=O)cc1
COc1ccc(NC(=O)COCc2cc(-c3ccco3)on2)cc1
Cc1cc(C)c2nc(N3CCC(C(=O)NCCN4CCOCC4)CC3)sc2c1
COc1ccc(-c2cc(C(=O)NCc3cc(OC)c(OC)c(OC)c3)[nH]n2)cc1
Cc1ccc(Cc2c(C)nc3nc(SCC(=O)NCCN4CCOCC4)nn3c2C)cc1
CCOc1n[nH]c(-c2ccccc2)n1
CCn1cc(C(=O)NCc2ccc(C)cc2)c(=O)c2cc(S(=O)(=O)N3CCc4ccccc4C3)ccc21
Cc1ccccc1-c1nnc(SCC(=O)NCc2ccc3c(c2)OCO3)n1C
COc1cc(NC(=O)CSc2nc3nc(C)c(Cc4ccc(C)cc4)c(C)n3n2)cc(OC)c1OC
COc1ccccc1/C=C/C=N/n1c(-c2ccc(Cl)cc2Cl)n[nH]c1=S
O=C(NCCS(=O)(=O)N1CCN(c2ccc(F)cc2)CC1)c1ccccc1Br
COc1ccc(-c2nc(SCC(=O)N3CCOCC3)n[nH]2)cc1
Cc1cc(/C=C2/SC(=O)N(CC(=O)OC(C)C)C2=O)c(C)n1C
CCOc1ccc(N=C2SC(C(=O)O)CC(=O)N2C)cc1 (configuration not stated)
O=C(COc1ccccc1C(=O)Nc1ccccc1)Nc1cccc(F)c1
COc1ccccc1Nc1cc(C(=O)NCCCN(C)C2CCCCC2)c2ccccc2n1
CN(C)c1ccc(/C=c2\[nH]c(=O)/c(=C/c3ccc(N(C)C)cc3)[nH]c2=O)cc1
COc1ccccc1/C=C/C(=O)OCC(=O)NC1CCCCCC1
CCCCN(C)c1nnc(NC(=O)Nc2ccc(Br)c(C)c2)s1
CCCCN(CC)CCCNC(=O)c1nn(C)c2c1CS(=O)(=O)c1ccccc1-2
OC[C@H]1O[C@@H](n2cnc3c(NC4CCCC4)ncnc32)[C@H](O)[C@H]1O
Cc1ccc2nc(-c3ccc(C)c(NC(=O)Cc4ccccc4)c3)oc2c1
O=C(c1ccc2c(c1)N(Cc1ccccc1)C(=O)c1ccccc1S2(=O)=O)N1CCCC1
CCc1nc2nc(C)cc(Nc3ccc(F)c(Cl)c3)n2n1
CCOc1ccc(Nc2oc(/C=C/c3ccc(F)cc3)nc2C#N)cc1
CCOc1ccccc1N(CC)C(=O)Nc1cn(C)c(=O)c2ccccc12
Cc1ccsc1C(=O)OCC(=O)NCCc1ccccc1
COc1ccccc1OCC(=O)OCc1cc(-c2ccco2)on1
O=C(COC(=O)CCc1ccc(S(=O)(=O)N2CCOCC2)cc1)Nc1cccc(Cl)c1
COc1ccc(Cn2c(C(=O)O)c(CNCCc3cccs3)c3ccc(OC)cc32)cc1
CC/C=C/C(=O)N1CC2(CC(c3cccc(NC(=O)CC)c3)=NO2)C[C@H]1C(N)=O (some centres not stated)
COc1cc2nc(C#Cc3nc4cc(OC)c(OC)cc4[nH]3)[nH]c2cc1OC
O=[N+]([O-])c1ccc(COc2ccccc2CN2CCOCC2)cc1
CCOc1ccc(NC(=O)c2ncoc2-c2ccco2)cc1
Cc1ccc(/C=N/NC(=O)Cn2nc(C)c(Br)c2C)o1
Cc1ccc(C(=O)CC2(O)C(=O)N(CCc3ccccc3)c3ccc(Br)cc32)cc1 (configuration not stated)
CO[C@H]1O[C@@H]2O[C@@]3(C)CC[C@@H]4[C@@H](C)CC[C@@H]([C@H]1C)[C@@]24OO3
O=C(N/N=C/c1ccco1)c1ccc(NC(=O)C2CC2)cc1
CCN(CC)CCNC(=O)CN1N=C(c2ccc(OC)cc2)CCC1=O
